Assay results reported in PubChem BioAssay AID431 (Sanford-Burnham Center for Chemical Genomics, 2006).
Screen size: about 63,000 compounds; about 1,100 (1.7%) were called active.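 How the source made its calls: active means compounds whose percent cytotoxicity in the single-dose primary screen, scaled between solvent and toxic-drug controls, exceeds 50; inactive means the rest.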 For the sample, actives were picked, then their nearest neighbours and some compounds at random. Results with a measured potency or affinity are listed apart.

Assay: viability loss of HPDE-C7K cells – cell-based, fluorescence, HTS, primary screen (AID 431);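 further: 0% = DMSO solvent wells and 100% = doxorubicin-treated wells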
Settings: HPDE-C7K KRASV12 cells, Alamar Blue viability, 48 h; at 10 µM; stronger effect = higher value

Row | Compound | cytotoxicity
1 | COc1cccc(-c2nc(-c3ccc(NC(=O)c4cccnc4)cc3)no2)c1 | 44.3% (inactive)
2 | COc1ccc2c(c1)c(=O)c(Br)c(C)n2Cc1ccccc1 | 0.5% (inactive)
3 | COc1ccc2[nH]c3c(N4CCN(Cc5ccc6c(c5)OCO6)CC4)ncnc3c2c1 | 53.7% (active)
4 | Cc1ccc2[nH]c3c(c2c1)CN(C(=O)CN1CCN(c2ccccc2)CC1)CC3 | 24.5% (inactive)
5 | COc1cccc(C2=Nn3c(nnc3-c3ccccc3O)SC2)c1 | -11.6% (inactive)
6 | COc1ccccc1NC(=O)N(Cc1ccco1)Cc1cc2cccc(C)c2[nH]c1=O | -5% (inactive)
7 | CCCCN(CCCC)S(=O)(=O)c1ccc(C(=O)Nc2nnc(CSC)o2)cc1 | 70.1% (active)
8 | COc1ccccc1C(=O)Oc1cc(N)n(S(=O)(=O)c2ccc(C)cc2)n1 | -5.5% (inactive)
9 | O=C(COC(=O)C(O)c1ccccc1)NC12CC3CC(CC(C3)C1)C2 (stereo not drawn) | -12.9% (inactive)
10 | Cc1cc(-c2[nH]nc3c2C(c2ccsc2)C(C#N)=C(N)O3)c(C)s1 (stereo not drawn) | -9.2% (inactive)
11 | COc1cc(C2CC(=O)C=C(O)C2)cc(OC)c1OC (stereo not drawn) | -10% (inactive)
12 | O=C(OCc1nc2ccccc2s1)c1cccc(S(=O)(=O)N2CCOCC2)c1 | 4.7% (inactive)
13 | S=C(N=Nc1ccccc1)NNc1ccccc1 | 50.5% (active)
14 | Nc1c(C(=O)N2CCCCC2)sc(=S)n1-c1ccccc1 | -4.9% (inactive)
15 | CCOC(=O)C1CCN(S(=O)(=O)c2ccc3c(c2)CCCN3C(C)=O)CC1 | -5.4% (inactive)
16 | CCOC(=O)c1[nH]c2ccc(F)cc2c1NC(=O)C(C)N1CCc2cc(OC)c(OC)cc2C1 (stereo not drawn) | 53.6% (active)
17 | COc1ccc(-c2cnc(N)nc2-c2ccc(OC)cc2O)cc1 | -1.3% (inactive)
18 | COc1ccc(S(=O)(=O)N(C)CC(=O)NC2CC2)cc1 | -20.5% (inactive)
19 | C=CCn1c(SCC(=O)NC(=O)NCc2ccco2)nc2sc(C)c(C)c2c1=O | 4.8% (inactive)
20 | CCN1CCCC1CNCc1ccc(Cl)cc1Cl (stereo not drawn) | 12.8% (inactive)
21 | COCCOC(=O)c1[nH]c2c(c1C)C(=O)CC(c1cc(OC)ccc1OC)C2 (stereo not drawn) | -6.8% (inactive)
22 | O=C(Nc1ccc(S(=O)(=O)N2CCCCCC2)cc1)c1ccc(Br)o1 | 55.5% (active)
23 | CCOC(=O)C(CCC#N)(CCC#N)C(=O)OCC | -1.4% (inactive)
24 | CCOC(=O)N1CCN(C(=O)CSc2nnc(-c3cccs3)o2)CC1 | 4.2% (inactive)
25 | Cn1nnc2cc(C(=O)NC(C)(C)C)ccc21 | 3.4% (inactive)

Row | Compound | cytotoxicity
26 | Cc1ccc(SC(C)C(=O)NCC(C)C)cc1 (stereo not drawn) | 0% (inactive)
27 | CCn1c(SCC(=O)Nc2ccccc2OC)nnc1-c1cnccn1 | -28% (inactive)
28 | OCCN(CC(O)Cn1ccc2ccccc21)CC(O)Cn1ccc2ccccc21 (stereo not drawn) | 29.1% (inactive)
29 | Cc1ccc(-c2cc(-c3ccc(C)o3)nc(N)c2C#N)cc1 | -2.5% (inactive)
30 | COc1cccc(NC(=O)CSC2=C(C#N)C(c3ccco3)C3=C(CCCC3=O)N2)c1 (stereo not drawn) | 15.3% (inactive)
31 | COc1ccc(N=c2oc3cc(O)ccc3cc2C(=O)NCC2CCCO2)cc1 (stereo not drawn) | -0.1% (inactive)
32 | COc1ccc2c(c1)Sc1ccccc1N2CCN(C)C | 27.8% (inactive)
33 | NC(=O)C1CCCN(Cc2ccc(Cl)cc2)C1 (stereo not drawn) | -10.3% (inactive)
34 | CCC1CCCCN1c1nc(-c2ccncc2)nc2ccccc12 (stereo not drawn) | -15.6% (inactive)
35 | CCCCc1ccc(NC(=O)OC)cc1 | -10.3% (inactive)
36 | CCNc1ccc2c(Cl)cc(=O)oc2c1 | 6.3% (inactive)
37 | CS(=O)(=O)N1CCCC(c2nc(-c3ccc(S(=O)(=O)NCc4ccccc4)cc3)no2)C1 (stereo not drawn) | -5.6% (inactive)
38 | CCn1c(NC2CCCCC2)nc2ccccc21 | 15.1% (inactive)
39 | COc1ccc(/C(O)=C2/C(=O)C(=O)N(CCN(C)C)C2c2ccccn2)cc1OC (stereo not drawn) | -9.5% (inactive)
40 | CCOC(=O)N1CCN(C(=O)C2COc3ccccc3O2)CC1 (stereo not drawn) | 11.8% (inactive)
41 | Nc1c(C(=O)NCCN2CCOCC2)c2nc3ccccc3nc2n1CCc1ccccc1F | 7.5% (inactive)
42 | CC1CC(C)CN(C(=O)Cn2c(=O)n(CCCCC(=O)NC3CCCC3)c(=O)c3ccccc32)C1 (stereo not drawn) | -3.9% (inactive)
43 | COc1cccc(CN2CCNC(=O)C2CC(=O)O)c1OC (stereo not drawn) | -4.6% (inactive)
44 | CC1(C)C(=O)Nc2ccccc2N1C(=O)CN1C(=O)c2ccccc2C1=O | -3.5% (inactive)
45 | O=C(O)c1ccc(CS(=O)(=O)c2cccc(C(F)(F)F)c2)o1 | 0.8% (inactive)
46 | COc1ccc2oc(-c3ccccc3)c(C(N)=O)c2c1 | -8.2% (inactive)
47 | Cc1cc(Cl)ccc1OC(C)C(=O)Nc1ccccc1N1CCOCC1 (stereo not drawn) | -12.8% (inactive)
48 | COc1cc(OC)cc(C(=O)Nc2ncc3c(n2)CC(C)CC3=O)c1 (stereo not drawn) | 18.9% (inactive)
49 | COc1ccc(C(C)=O)cc1COC(=O)c1c(C)noc1C | 18.5% (inactive)
50 | Fc1ccc(-c2ccc(-c3nn4c(-c5ccco5)nnc4s3)o2)cc1 | 83.7% (active)

Row | Compound | cytotoxicity
51 | COC(=O)c1ccc(Oc2nc(C)cc(Oc3ccccc3)n2)cc1 | -1.7% (inactive)
52 | Brc1ccc(-c2nnc(-c3ccc4c(c3)OCO4)o2)o1 | -2% (inactive)
53 | CCOC(=O)c1ccc(NC(=O)CSc2nnc(-c3cccs3)n2CC)cc1 | 0.1% (inactive)
54 | CC(=O)OC1CC2(C)C(=O)CCC2C2CCc3cc(O)ccc3C12 (stereo not drawn) | -12.1% (inactive)
55 | Cn1c(C(=O)NCCc2c[nH]c3ccccc23)cc2sccc21 | 6.9% (inactive)
56 | COc1ccc(C2=NOC(C(=O)NCc3ccc(F)cc3)C2)cc1 (stereo not drawn) | 43% (inactive)
57 | C=CCn1cnc2c(c1=O)c1nc3ccccc3nc1n2Cc1ccccc1 | -3.7% (inactive)
58 | COC(=O)c1cc2ccsc2n1Cc1nc(-c2ccc(OC)cc2)oc1C | 11.1% (inactive)
59 | CCOc1ccccc1C(=O)N1CCN(c2cccc(Cl)c2)CC1 | 65.8% (active)
60 | Cc1cccc(NC(=O)c2cc3n(n2)C(C(F)(F)F)CC(c2ccc4c(c2)OCO4)N3)c1 (stereo not drawn) | 75.8% (active)
61 | CCCc1cc(=O)[nH]c(SCC(=O)Nc2ccc(OC(F)F)cc2)n1 | -7.3% (inactive)
62 | Cc1ccc(C2CC(C(F)F)n3ncc(C(=O)Nc4cnn(Cc5ccccc5C)c4)c3N2)cc1 (stereo not drawn) | 21.9% (inactive)
63 | c1coc(-c2nc(-c3ccco3)c(-c3ccco3)nc2-c2ccco2)c1 | -1.8% (inactive)
64 | COc1ccc(C(N)=O)cc1NC(=O)CC(O)(C(F)(F)F)C(F)(F)F | -2% (inactive)
65 | CCOC(=O)c1c(C)[nH]c(C(=O)OC/C(O)=C(\C#N)c2nc3ccccc3[nH]2)c1C | 81.8% (active)
66 | CCCN(CCC)S(=O)(=O)c1ccc(C(=O)Nc2nnc(CSC)o2)cc1 | 2.7% (inactive)
67 | COC(=O)C(NC(C)=O)(Nc1ccccc1)C(=O)OC | 27.5% (inactive)
68 | CCOC(=O)c1c(-c2ccsc2)csc1N | -5.8% (inactive)
69 | N#CC1=C2SCN(c3ccccc3)CN2C(=O)CC1c1cccs1 (stereo not drawn) | 2.6% (inactive)
70 | CC(=O)Nc1ccc(S(=O)(=O)N2CCC(NC(C)=O)(c3cccc(F)c3)CC2)cc1 | 8% (inactive)
71 | CCOC(=O)c1nn(-c2ccccc2)c(=O)c(C#N)c1C | 0.8% (inactive)
72 | CCCOCCOC(=O)c1[nH]c2c(c1C)C(=O)CC(c1cc(OC)ccc1OC)C2 (stereo not drawn) | 53.5% (active)
73 | Cc1cccc(-n2c(SCC(=O)Nc3ccc4c(c3)OCO4)nnc2-c2ccoc2C)c1 | 53.6% (active)
74 | Cc1nnc(SCC(=O)NCc2cccs2)n1-c1ccccc1 | -5.1% (inactive)
75 | O=C(CSc1nnc(-c2c[nH]c3ccccc23)o1)N(Cc1ccccc1)c1ccc(F)cc1 | 53.4% (active)

Row | Compound | cytotoxicity
76 | CCOc1ccc(C2CC(c3ccc(F)cc3)n3ncnc3N2)cc1 (stereo not drawn) | 3.1% (inactive)
77 | Cc1ccc2nc(NC3=NCN(Cc4cccnc4)CN3)nc(C)c2c1 | 5.9% (inactive)
78 | O=C1C(C=NCCCn2ccnc2)=C(O)c2ccccc21 | 1% (inactive)
79 | COc1ccc(-n2nnnc2SCC(N)=O)cc1 | -7.1% (inactive)
80 | O=C(O)c1oc2ccccc2c1-n1cccc1 | 7.2% (inactive)
81 | Cc1cc(C)n(-c2nnc(C)n2/N=C/c2cc(Br)ccc2OCc2ccccc2)n1 | 65.2% (active)
82 | CC(C)OCCCNC(=O)c1ccc(NC(=O)C2CCCO2)cc1 (stereo not drawn) | -5.7% (inactive)
83 | Cn1nnnc1SCC(=O)N1CCN(c2cccc(Cl)c2)CC1 | 14.5% (inactive)
84 | Cc1ccc(-c2csc3nc(C)n(-n4cccc4)c(=O)c23)o1 | 0.5% (inactive)
85 | O=C(Cc1coc2ccc3ccccc3c12)N1CCN(c2ncccn2)CC1 | 0.6% (inactive)
86 | CC(=O)Nc1ccc(OC(F)(F)C(F)C(F)(F)F)c(NC(C)=O)c1 (stereo not drawn) | -5.3% (inactive)
87 | COc1ccc(Br)cc1-c1nc(C)c(C(C)=O)n1O | 9.6% (inactive)
88 | Cc1cccc(N2CCN(C(=O)CCn3c(=S)[nH]c4cc5c(cc4c3=O)OCO5)CC2C)c1 (stereo not drawn) | 62.5% (active)
89 | O=C1CC(N2CCN(c3nc4ccccc4s3)CC2)C(=O)N1Cc1cccs1 (stereo not drawn) | 5.6% (inactive)
90 | COc1ccc2nc(NC(=O)c3cnccn3)sc2c1 | 4.7% (inactive)
91 | O=C(Cc1cccs1)NCc1ccco1 | 6.7% (inactive)
92 | C=CCn1c(SCC(=O)Nc2ccc(N(C)C)cc2)nnc1-c1cccc(C)c1 | 33% (inactive)
93 | CCOc1ccccc1N(CC(=O)NCc1ccc(OC)cc1)S(C)(=O)=O | -11.2% (inactive)
94 | Cc1ccccc1S(=O)(=O)Cc1ccc(C(=O)N2CCN(c3cccc(C)c3C)CC2)o1 | 73.9% (active)
95 | CCOc1ccc(-c2cc(C(=O)N3CCN(c4ccccn4)CC3)c3ccccc3n2)cc1 | 53% (active)
96 | O=C(CCN1CCN(c2ccccc2F)CC1)Nc1ccccc1F | -5.4% (inactive)
97 | CCCCn1c(SCN2C(=O)c3ccccc3C2=O)nc2cc(S(N)(=O)=O)ccc21 | -14.9% (inactive)
98 | COc1cccc(-c2nnc(NC(=O)c3ccc(S(=O)(=O)N4CCOCC4)cc3)o2)c1 | 1% (inactive)
